This is a sample that favours compounds with a hit; in the whole collection about 6% have one here.
D1 antag – blocks dopamine activation of the human D1 receptor; activity change, negative = inhibition, % at 10 µM; P21728; HEK293 TREx D1 cells, calcium flux, dopamine EC80; hits give low values; AID 504652; hit rate 3.2% among 360,000; in the data active means activity change below about -30%; further: on the % scale 0 is the no-effect control and ±100 the full control effect
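Kinetic fluorescence of a calcium dye serves as the read-out. D1-expressing Hek293 Trex cells, induced overnight at 30 C, are exposed to compound for 180 s before an EC80 dopamine addition, then read 180 s further.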
D1 PAM – enhances dopamine response at the human D1 receptor; potentiation, % at 10 µM; HEK293 TREx D1 cells, calcium flux, dopamine EC20 potentiation; P21728; AID 504651; hit rate 0.036% among 360,000; in the data active means potentiation above about 30%; further: 0% is about no effect
D1 ag – activates the human D1 dopamine receptor. P21728. hit rate 1% among 360,000. HEK293 T-REx D1 cells, calcium flux, agonist mode. AID 504660. activation, % at 2 µM; in the data active means activation above about 30%; further: 0% is about no effect
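Tetracycline-induced HEK293 TREx D1 cells, force-coupled to calcium signalling, were dye-loaded with a no-wash calcium kit. Compound was pin-added after a 10 s baseline. Fluorescence was read kinetically at 1 cycle/s for 180 s, with calcium rises flagged as agonism.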
DRD3 agonist – agonists of human D3 dopamine receptor. D3R DiscoveRx beta-arrestin cells, luminescence, 90 min. hit rate 0.58% among 410,000. P35462. AID 652048. max activation, %; in the data active means max activation above about 30%; further: 0% is about no effect
Target sequence (P35462 whole entry, looked up): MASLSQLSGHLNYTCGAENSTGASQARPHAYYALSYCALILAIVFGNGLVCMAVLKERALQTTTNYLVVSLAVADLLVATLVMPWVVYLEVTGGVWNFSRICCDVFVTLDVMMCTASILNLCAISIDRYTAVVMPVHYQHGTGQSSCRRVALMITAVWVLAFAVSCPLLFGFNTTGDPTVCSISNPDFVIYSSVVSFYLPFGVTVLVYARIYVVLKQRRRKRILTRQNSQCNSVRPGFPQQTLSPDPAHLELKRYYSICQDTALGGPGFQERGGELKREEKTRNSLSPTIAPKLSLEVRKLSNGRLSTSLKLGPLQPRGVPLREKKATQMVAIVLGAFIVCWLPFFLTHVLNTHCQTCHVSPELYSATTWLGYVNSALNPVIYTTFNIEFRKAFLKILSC
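Cells at 1500/well, incubated overnight, then treated with pinned compounds (dopamine as control) for 90 min at 37 degrees C. DiscoveRx reagent added for 30 - 60 minutes at room temperature; luminescence read.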
D3 antag – D3 dopamine receptor (human) antagonism. max response, negative = inhibition, %. P35462. hit rate 2.5% among 360,000. D3R cells, DiscoveRx beta-arrestin luminescence, antagonist mode; hits give low values. AID 652054; in the data active means max response below about -50%; inconclusive means no clear call, values can overlap the other calls; further: on the % scale 0 is the no-effect control and ±100 the full control effect
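Cells expressing the human receptor were seeded at 1500 cells/well, incubated overnight at 37 degrees C in 5% CO2, then exposed to library compounds with dopamine controls for 90 minutes at 37 degrees C before luminescent detection.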
The depositor's hits bear a star; ? = inconclusive; . = not tested or not shown.

SMILES | D1 antag | D1 PAM | D1 ag | DRD3 agonist | D3 antag
COC(=O)c1ccc(N(CC(=O)NC2CCCC2)C(=O)CNC(=O)c2cccs2)cc1 | 20.6 | 30.1* | 1.4 | -29.5 | -28.6
CN(C)CCNC(=O)c1ccc(CS(=O)(=O)c2c(Cl)cccc2Cl)o1 | 25.2 | -2.8 | 5.3 | -3.2 | -19.8
NNc1nc(-c2ccccc2)cc(-c2ccccc2O)n1 | . | . | . | -86.1 | -99.5*
Nc1c(C(=O)N/N=C/c2cccnc2)oc2nc(-c3ccco3)cc(-c3ccco3)c12 | -31.0* | -2.6 | 3.7 | 10.2 | 43.1
COc1ccc(S(=O)(=O)NCCc2sc(C)nc2C)cc1F | -12.7 | -5.8 | 10.1 | 7.3 | .
COc1ccc(C(=O)NC2CC2)cc1OC1CCN(Cc2ccccc2F)CC1 | -53.4* | -3.9 | 1.6 | -2.8 | 7.4
CCS(=O)(=O)N1CC(=O)N(c2cccc(Cl)c2)C(C)(C(=O)NC2CCCCCC2)C1 (stereo not drawn) | 6.3 | -0.1 | -0.1 | -11.8 | .
NC(=O)C1CCN(c2nc(-c3cc4ccccc4o3)cs2)CC1 | -33.4* | -5.9 | 22.8 | . | .
CCCCNC(=O)C1CCC(CNS(=O)(=O)c2ccc(Cl)cc2)CC1 (stereo not drawn) | -13.2 | -0.8 | 16.4 | 7.9 | .
CCOCCCNC(=O)c1ccc(Cn2c(=S)[nH]c3c([nH]c4ccc(OC)cc43)c2=O)cc1 | -8.9 | 3.0 | -0.7 | -3.5 | -9.7
CC1(C)C[C@H]2C3=CCC4[C@@]5(C)CC[C@H](O[C@@H]6O[C@H](C(=O)O)[C@@H](O)[C@H](O)[C@H]6O)[C@@](C)(CO)C5CC[C@@]4(C)[C@]3(C)C[C@H](O)[C@@]2(CO)[C@@H](O)[C@@H]1O (stereo partly drawn) | . | . | . | -2.9 | 13.8
CCCCOc1ccc(S(=O)(=O)Nc2cccnc2)cc1 | -36.6* | -0.8 | 23.0 | 16.8 | 38.9
Cc1ccc(N2C(=O)C3C4C=CC(CNC(=S)Nc5ccc(Cl)cc5)(O4)C3C2=O)cc1 (stereo not drawn) | -31.4* | -9.6 | 12.6 | 4.0 | 17.4
O=C(NC(Nc1nc2ccc([N+](=O)[O-])cc2s1)(C(F)(F)F)C(F)(F)F)c1ccccc1Cl | -36.0* | -2.1 | 24.7 | -7.0 | -10.5
CN(CCCC1CCCC1)C(=O)CC1C(=O)NCCN1Cc1cccc(F)c1F (stereo not drawn) | 9.2 | 30.5* | 0.2 | 3.1 | 13.8
COc1ccc(-c2cn3nc(N4CCCC(C(=O)NCc5ccc(Cl)cc5)C4)sc3n2)cc1 (stereo not drawn) | -0.7 | -2.2 | 1.8 | -12.1 | .
CSc1ccc(CNC(=O)CN2C(=O)C3CCCCN3c3ccc(C(=O)N4CCCC4)cc32)cc1 (stereo not drawn) | -1.8 | 4.7 | 0.2 | 3.4 | .
O=C(CN1CCOCC1)Nc1ccc(Cl)c(Cl)c1 | -0.9 | 0.0 | 3.5 | 0.6 | 6.3
CC(C)N(C(=O)CN1CCN(C(=O)C2COc3ccccc3O2)CC1)C(C)C (stereo not drawn) | -1.1 | -6.9 | 1.7 | -2.5 | -0.9
O=C(Nc1ccc2nc(SCC(=O)N3CCOCC3)sc2c1)c1ccc(Br)cc1 | -13.5 | -1.6 | 7.2 | 4.0 | .
CC(=O)OC1COC(OC2C(O)C(C)OC(OC3C(OC4CCC5(C)C(CCC6(C)C5CC=C5C7CC(C)(C)CCC7(C(=O)O)CCC56C)C4(C)CO)OCC(O)C3O)C2O)C(O)C1OC(C)=O (stereo not drawn) | 186.8 | 26.1 | 323.1* | . | .
CCOc1ccc(-c2ccc(NS(=O)(=O)c3ccc(C)cc3)cc2)nn1 | 14.5 | 0.2 | 1.9 | -3.1 | .
O=C(COc1ccc(F)cc1)OCc1cc(=O)n2nc(C3CCCCC3)sc2n1 | -17.4 | -2.9 | 2.9 | 5.3 | .
COc1cc2c(cc1NS(=O)(=O)c1cccc(C#N)c1)n(C)c(=O)n2C | 7.4 | -0.1 | -1.3 | 0.0 | .
CCCn1nc2cc(C(=O)N(CC)c3ccc(OC)cc3)ccc2c1OCC | 13.3 | -10.0 | 0.8 | 48.7* | 3.2
SMILES | D1 antag | D1 PAM | D1 ag | DRD3 agonist | D3 antag
O=C1CC(=O)N(c2cccc(F)c2)N1 | 16.0 | -1.9 | 0.3 | -12.5 | -50.8*
Cc1ccc2c(c1)/C(=C/c1ccccc1C)C(=O)N2 | -31.3* | -0.1 | 2.3 | 4.1 | -13.8
NS(=O)(=O)c1ccc(CCNC/C=C/c2ccccc2)cc1 | -2.2 | -9.7 | 5.8 | -2.5 | -70.9*
CCC(=O)NC(c1ccc(C)cc1)c1cc(Cl)c2cccnc2c1O (stereo not drawn) | 1.6 | 3.2 | 14.2 | . | .
COc1ccc(-c2cc(C(=O)NCCc3ccccc3)c3c(-c4ccccc4)[nH]nc3n2)cc1OC | 2.3 | -1.2 | 4.4 | 4.0 | .
OC(CNCCc1ccc(Cl)cc1)COc1cc(Cl)ccc1Cl (stereo not drawn) | -4.5 | 5.2 | 35.0* | -5.5 | -25.6
O=C(Nc1nc2ccccc2[nH]1)c1cccc(F)c1 | 7.7 | 6.4 | 1.2 | -0.5 | -9.5
COc1ccc(-n2ncc(C(C)NS(=O)(=O)c3cc(C)sc3C)c2C)cc1 (stereo not drawn) | . | . | . | -8.0 | 0.0
COCCNC(=O)CCn1c(=O)c2cc(OC)c(OC)cc2n(CC(=O)Nc2ccccc2OC)c1=O | 11.6 | -0.5 | -0.5 | -37.3 | .
OC(COC1CCCCC1)CN1CCCCC1 (stereo not drawn) | -5.4 | 8.3 | 4.1 | -18.1 | -71.7*
COCCOC(=O)c1c(NC(=O)CNCc2ccco2)sc(C(N)=O)c1C | -34.6* | -5.2 | 4.3 | -6.8 | 13.0
COc1ccc(-c2sc3cc4c(cc3c2C#Cc2cncn2C)OCO4)cc1 | . | . | . | -4.5 | -1.1
COc1cc2[nH]c(=S)n(C3CC3)c(=O)c2cc1OC | -30.5* | -0.5 | 3.0 | -12.0 | -58.5*
COc1ccc(-c2c(C(=O)c3ccccc3)[nH]c(N)c2C(=O)c2ccc(Br)cc2)cc1OC | . | . | . | -4.0 | -73.1*
CCOC(=O)c1c(NC(=O)COc2cccc(C)c2C)sc2c1CCCCC2 | -44.0* | 3.6 | 1.4 | 8.3 | .
O=C(NCC1(N2CCOCC2)CCCCC1)c1cccc(S(=O)(=O)N2CCc3ccccc3C2)c1 | 8.9 | 1.6 | 4.5 | -2.1 | 3.7
Cc1cccc(-c2nc(CCNC(=O)c3ccccc3Br)cs2)c1 | -38.7* | -6.2 | 3.0 | -13.6 | .
CC1CN(C(=S)Nc2ccc(F)cc2F)CC(C)O1 (stereo not drawn) | 1.5 | 4.9 | -0.4 | 4.0 | 11.6
Cc1ccc(NC(=O)Cn2cc(S(=O)(=O)N3CCC(C)CC3)c3ccccc3c2=O)c(Br)c1 | 8.1 | 1.0 | 6.6 | 4.2 | .
Cc1cccc(NC(=O)CSc2cn(CC(=O)N3CCOCC3)c3ccccc23)c1C | 4.7 | -5.2 | 2.1 | 8.0 | .
Cc1cc(N/N=C/c2ccc(O)cc2)c2cccc(C)c2n1 | 5.0 | 0.2 | 0.4 | -8.0 | -72.4*
Cc1ccc2occ(CC(=O)Nc3ccc(Cl)c(C(F)(F)F)c3)c2c1 | -31.5* | -3.4 | 16.2 | 2.5 | .
CCOc1ccccc1NC(=S)NC(=O)C1CCCCC1 | 13.3 | 18.1 | 2.8 | 6.5 | 13.1
Cc1ccc(-n2nc3c(c2NC(=O)c2cccs2)CS(=O)(=O)C3)cc1C | 1.4 | 2.3 | 3.9 | -13.4 | -65.5*
Cc1ccc(SC(C)C(=O)N2CCC(C(N)=O)CC2)cc1 (stereo not drawn) | -3.8 | -0.8 | -0.7 | -0.3 | 7.7
O=C(Cc1ccc(S(=O)(=O)N2CCCC2)s1)N1CCN(c2ccccc2)CC1 | -6.9 | -1.2 | 2.1 | 2.8 | -7.9
